Only some compounds are listed: those with a hit (about 1.4% of all), similar ones and a draw of the others.
BJeLR lethal: MLPCN primary cell-based screen for lethality selective to Ras in HRASV12 cells. BJeLR (HRASV12) viability, CellTiter-Glo ATP luminescence, 48 h. inhibition, % (test concentration not listed). hit rate 0.17% among 300,000. AID 1554, 2009; in the data active means inhibition above about 50%
SARS 3CLpro inh: SARS-CoV 3CLpro protease inhibitors, primary screen, biochemical, quenched FRET. inhibition, % at 6 µM. recombinant SARS-CoV 3CLpro, quenched FRET peptide cleavage. hit rate 0.14% among 290,000; in the data active means inhibition above about 12%
MazEF act: activators of E. coli MazEF toxin-antitoxin RNase, primary screen, biochemical, fluorescence, uHTS; Endoribonuclease toxin MazF (Escherichia coli (strain K12)), P0AE70; FAM/BHQ RNA-DNA oligo cleavage fluorescence, 5 h; activation, % at 20 µM; hit rate 0.32% among 350,000; AID 504720, 2011; in the data active means activation above about 50%
Target sequence (P0AE70 whole entry, looked up): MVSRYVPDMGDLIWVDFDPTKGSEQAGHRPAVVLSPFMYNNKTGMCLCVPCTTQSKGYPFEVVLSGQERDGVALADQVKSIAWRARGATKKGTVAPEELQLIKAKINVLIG
CCHF vOTU inh-1: CCHFV vOTU protease inhibitors, primary screen, biochemical, Pep-AMC substrate, fluorescence; AID 651958, 2012; inhibition, % at 11.5 µM; Crimean-Congo hemorrhagic fever virus L polyprotein viral ovarian tumor (vOTU) protease …; hit rate 0.55% among 370,000
DUSP3 inh: VHR1 phosphatase inhibitors, primary screen, biochemical, absorbance, uHTS. Dual specificity protein phosphatase 3 (Homo sapiens), P51452. recombinant VHR phosphatase, pNPP absorbance. inhibition, % at 13.3 µM. hit rate 0.52% among 290,000. AID 1654, 2009; in the data active means inhibition above about 50%
Target sequence (P51452 whole entry, looked up): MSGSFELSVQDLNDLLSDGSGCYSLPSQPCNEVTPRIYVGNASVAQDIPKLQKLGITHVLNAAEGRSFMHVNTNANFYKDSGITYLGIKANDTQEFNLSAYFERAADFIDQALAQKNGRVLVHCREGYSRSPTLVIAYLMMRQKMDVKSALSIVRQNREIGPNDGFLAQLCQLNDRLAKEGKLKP
CCHF vOTU inh-2: CCHFV vOTU protease inhibitors, confirmation, biochemical, Pep-AMC substrate, fluorescence; hit rate 17% among 1,900; inhibition, % at 11.5 µM; Recombinant CCHFV vOTU; shares compounds with CCHF vOTU inh-1; AID 686976, 2013
Numbers stand for hits; – = inactive; · = no result shown; ! = not active in a repeat. Unless noted, no stated cut-off is given here; in the data, active means inhibition above about 30%; inactive means the rest.

SMILES	BJeLR lethal	SARS 3CLpro inh	MazEF act	CCHF vOTU inh-1	DUSP3 inh	CCHF vOTU inh-2
O=C(Nc1ccccc1C(F)(F)F)OC1CCC12CCC(c1ccccc1)CC2 (stereo not drawn)	·	·	·	–	·	·
CCCCC[C@@H](C)N1C[C@H](COCc2ccccc2)Oc2cc(N3CC[C@@H](O)C3)ccc2S1(=O)=O	·	·	·	41.5	·	–
CC(=O)c1ccc(N2CCN(C(=O)C3CCCN(S(=O)(=O)c4cnc[nH]4)C3)CC2)cc1 (stereo not drawn)	–	–	–	34.3	–	–
C[C@@H]1[C@H](O)[C@@H](C)/C=C/C=C/C=C/C=C/C=C/C=C/C=C/[C@H](OC2O[C@H](C)[C@@H](O)[C@H](N)[C@@H]2O)C[C@@H]2O[C@](O)(C[C@@H](O)C[C@@H](O)[C@H](O)CC[C@@H](O)C[C@@H](O)CC(=O)O[C@H]1C)C[C@H](O)[C@H]2C(=O)O (stereo partly drawn)	·	·	·	–	·	·
CC(Nc1cccc2ccccc12)C(=O)N/N=C/c1ccc([N+](=O)[O-])cc1 (stereo not drawn)	–	–	–	104	–	–
COCCCn1c(N)c(C(=O)Nc2sc3c(c2C(=O)OC)CCCC3)c2nc3ccccc3nc21	–	–	–	34.8	–	–
O=C(CNc1cccc2ccccc12)c1ccc([N+](=O)[O-])cc1	–	–	–	30	–	–
Cc1cccc(NC(=O)c2ccc(NCC3CCCO3)c([N+](=O)[O-])c2)n1 (stereo not drawn)	–	–	–	–	–	·
COC(=O)[C@H](CC(C)C)N(Cc1cn(Cc2ccc(C)cc2)nn1)S(=O)(=O)c1ccccc1Br	·	·	·	–	·	·
COc1ccc(C=O)cc1-c1cc(C(C)=O)c2n(c1=O)CCC2	·	·	·	–	·	·
COc1ccccc1NS(=O)(=O)c1ccc(N/N=C/c2ccccc2OCC(=O)O)c([N+](=O)[O-])c1	–	–	–	30	–	–
CCC(C)(C)n1nnnc1C(c1cccnc1)N1CCN(c2cccc(C(F)(F)F)c2)CC1 (stereo not drawn)	–	–	–	30.5	–	–
CCOC(=O)[C@]12CCCCC/C=C\1N(CCc1ccc(Cl)cc1)C(=O)[C@H]2CC(=O)NCc1ccc(OC)c(OC)c1	·	·	·	–	·	·
COC(=O)CN(Cc1cn(Cc2ccccc2)nn1)S(=O)(=O)c1ccccc1Br	·	·	·	–	·	·
COC(=O)[C@]12C[C@H](CC(=O)NCc3cccc(C(F)(F)F)c3)C(=O)N(Cc3ccccc3)C1=C[C@H](COCc1ccccc1)O[C@@H]2C	·	·	·	–	·	·
CCc1noc(C)c1C(=O)N(C)CC(=O)Nc1ccccc1C(F)(F)F	–	·	–	36	·	–
COc1cc2c(cc1NCc1ccc3c(c1)OCO3)oc1ccccc12	–	–	–	–	–	·
COC(=O)[C@]12C[C@H](CC(=O)NCc3cccc(C(F)(F)F)c3)C(=O)N(Cc3ccc(Cl)cc3Cl)C1=C[C@H](C1CCCC1)O[C@@H]2C	·	·	·	31.6	·	–
CN(/N=C/C=C/c1ccccc1)c1cc(=O)n(C)c(=O)[nH]1	–	–	–	31.6	–	–
CCCCCCNC(=O)OC12CN(C(=O)OC(C)C)N(C(=O)OC(C)C)CC1(O)CN(S(=O)(=O)c1ccc(C)cc1)C2 (stereo not drawn)	·	·	–	37	·	–
CCc1nnc(NS(=O)(=O)c2ccc(NC(=O)c3ccc([N+](=O)[O-])s3)cc2)s1	·	·	–	35	·	–
O=C1C(Cc2ccccc2)Nc2ncnc(N3CCOCC3)c2N1Cc1ccc(Cl)cc1 (stereo not drawn)	–	·	–	30.8!	·	–
Cc1ccc2c(c1)c1c(n2CC(O)CNC(C)(C)C)CCCC1 (stereo not drawn)	·	–	–	57	–	–
Cc1cc(/C=C(\C#N)C(=O)O)c(C)n1CCC(C)C	–	–	–	30	–	–
CCOC(=O)[C@@]12CCCC3=C1N(CCC3)C(=O)[C@H]2CC(=O)N1CCC(c2ccccc2)CC1	·	·	·	–	·	·
Cc1ccc2c(c1)-c1c(cnn1CC(=O)NCCc1ccc(Cl)cc1)CO2	·	·	·	–	·	·
N#C/C(=C/c1ccc(-c2cc(C(=O)O)cc(C(=O)O)c2)o1)c1nc2ccccc2s1	–	–	·	·	–	·
O=C(COC(=O)c1ccccc1Nc1ccccc1)c1ccccc1	–	–	–	–	–	·
CCCC(=O)N(Cc1cc(=O)[nH]c2ccccc12)c1ccc(OC)cc1	–	–	–	–	–	·

Screens from PubChem.
